Screens: PubChem, several laboratories
The list is not random: actives were taken first. Their share in the collection is about 5.3%.
PfM18AAP inh-1: PfM18AAP inhibitors, malaria aminopeptidase, primary screen, biochemical, QFRET, recombinant enzyme; M18 aspartyl aminopeptidase (Plasmodium falciparum 3D7); H-Glu-NHMec fluorogenic cleavage; inhibition, % at 7.35 µM; 290,000 compounds, 1.2% hits; AID 1822, 2009;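 active means inhibition above the campaign mean inhibition over all tested compounds plus 3 SD, cut at about 28% in these data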
Mot1-301 SUMO: yeast Mot1-301 growth rescue at high temperature, primary screen, SUMOylation pathway inhibitor project, S. cerevisiae, ATP luminescence, 38.5C. S. cerevisiae Mot1-301 growth rescue; percent above DMSO median, 100 means doubled. growth rescue, % at 18.8 µM. 320,000 compounds, 1% hits;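 active means every valid replicate shows activation above 250% relative to neutral control wells; inactive means the rest, any valid replicate at or below 250%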
HIF activator: HIF pathway transcriptional activators, primary screen, cell-based, U2OS HRE-luciferase, luminescence; U2OS HRE-luciferase reporter; normalized: DMSO 0%, desferrioxamine 100%; AID 1910, 2009; 300,000 compounds, 0.32% hits; activation, % at 7.5 µM (by protocol);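 active means mean activation of at least 10% of the iron chelator positive control signal, with at least half of replicates also reaching 10%; inconclusive means mean and replicate majority disagree about reaching 10%; inactive means mean and most replicates under 10%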
ALR inh: inhibitors of human ALR sulfhydryl oxidase, primary screen, biochemical, H2O2 detection, HRP-luminol luminescence, single point; FAD-linked sulfhydryl oxidase ALR (Homo sapiens), P55789; purified ALR, DTT oxidation; inhibition, % (no concentration beside the values); 290,000 compounds, 3.8% hits; AID 485317, 2010;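 active means mean replicate inhibition above about 79%, with every replicate also reaching it, limit read from the data; inconclusive means only one of the two criteria met; inactive means mean below limit and not every replicate reaching it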
PfM18AAP inh-2: PfM18AAP inhibitors, malaria aminopeptidase, confirmation, biochemical, QFRET, recombinant enzyme, triplicate; 2,400 compounds, 28% hits; inhibition, % at 7.35 µM; H-Glu-NHMec fluorogenic cleavage; shares compounds with PfM18AAP inh-1;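 active means mean inhibition over replicate wells above the hit cutoff set for the earlier primary screen, cut at about 29% in these data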
CTSL1 confirm: cathepsin L1 inhibitors, retest, confirmation, counter-screen for PFM18AAP inhibitor project, biochemical, QFRET, triplicate; shares compounds with PfM18AAP inh-1; purified cathepsin L1, Z-Leu-Arg-MCA fluorescence; inhibition, % at 5.96 µM; 2,400 tested, under 10 active; AID 2178, 2009;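 active means average inhibition across replicates above the hit cutoff set in the earlier primary screen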
Target sequence (P07711 whole entry, looked up): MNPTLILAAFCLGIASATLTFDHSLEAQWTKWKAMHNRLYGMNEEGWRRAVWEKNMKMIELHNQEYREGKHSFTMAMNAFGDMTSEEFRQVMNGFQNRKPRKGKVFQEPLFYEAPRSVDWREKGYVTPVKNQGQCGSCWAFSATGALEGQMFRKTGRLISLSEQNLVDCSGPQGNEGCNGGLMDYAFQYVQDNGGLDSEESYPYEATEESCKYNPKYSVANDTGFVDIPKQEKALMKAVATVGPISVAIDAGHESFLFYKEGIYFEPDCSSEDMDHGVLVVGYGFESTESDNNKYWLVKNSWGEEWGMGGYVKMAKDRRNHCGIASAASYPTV
Of the large screens only hits and unclear results are named; the others gave an inactive call (follow-up assays come after a bar, where shown).

COC(=O)C1=C(C(C)=O)C(c2ccc(C(=O)OC)cc2)n2nnnc2N1 (stereo not given)	PfM18AAP inh-1 52 | PfM18AAP inh-2 inactive | CTSL1 confirm inactive
COC(=O)c1cc(NC(=O)CN(c2ccc3c(c2)OCO3)S(C)(=O)=O)ccc1Cl	none
COc1ccc(CN(C)C(=O)c2ccc(OCC(=O)N3CCOCC3)c(OC)c2)cc1	none (no result: PfM18AAP inh-1, HIF activator)
Cc1c(C#N)c(O)n(C)c(=O)c1N=Nc1ccc(S(N)(=O)=O)cc1	PfM18AAP inh-1 35 (no result: Mot1-301 SUMO, ALR inh) | PfM18AAP inh-2 inactive | CTSL1 confirm inactive
Cc1ccc(S(=O)(=O)/N=C(/c2ccccc2)N2CCOCC2)c(C)c1	none
CC1(C)Cc2c(sc3nc(=S)[nH]c(N)c23)CO1	PfM18AAP inh-1 32 | PfM18AAP inh-2 inactive | CTSL1 confirm inactive
COc1cc(NC(=O)CSCc2ccc(Cl)cc2)c(C(=O)O)cc1OC	none (no result: ALR inh)
CCOC(=O)c1c(C)[nH]c(C(=O)COc2ccc3ccc(=O)oc3c2)c1C	none (no result: PfM18AAP inh-1, HIF activator)
O=C(NNC(=O)C1CCN(S(=O)(=O)c2ccccc2)CC1)c1ccccc1O	PfM18AAP inh-1 40 | PfM18AAP inh-2 inactive | CTSL1 confirm inactive
N#Cc1c2n(c(=S)n(-c3ccccc3[N+](=O)[O-])c1=O)CCCCC2	PfM18AAP inh-1 35 | PfM18AAP inh-2 inactive | CTSL1 confirm inactive
CN1CCN(C(=O)c2ccc(CS(=O)(=O)c3c(Cl)cccc3Cl)o2)CC1	none (no result: HIF activator)
Cc1c(C)n(CCc2ccccc2)c2ncnc(NCCCN(C)C)c12	none (no result: ALR inh)
CCOC(=O)C(C)Sc1nc2c(c(=O)[nH]c(=O)n2C)n1C/C=C(/C)Cl (stereo not given)	PfM18AAP inh-1 37 | PfM18AAP inh-2 inactive | CTSL1 confirm inactive
O=C(O)C1Sc2[nH]c(=O)sc2C2c3ccc(O)cc3OC(=O)C12 (stereo not given)	PfM18AAP inh-1 38 | PfM18AAP inh-2 inactive | CTSL1 confirm inactive
COc1ccc(/C(=N\Nc2ccccc2C(=O)O)c2ccccc2)cc1	PfM18AAP inh-1 38, ALR inh 99 | PfM18AAP inh-2 inactive | CTSL1 confirm inactive
C=CCn1c(-c2cccn(Cc3cccc(Cl)c3)c2=O)n[nH]c1=S	none
O=c1[nH]c(/C=C\c2cccs2)nc(O)c1[N+](=O)[O-]	none
CCOc1ccccc1N/C(=C(/C(Cl)=C(Cl)Cl)[N+](=O)[O-])n1cncn1	PfM18AAP inh-1 82.8 (no result: HIF activator) | PfM18AAP inh-2 73.5 | CTSL1 confirm inactive
COc1ccccc1CNc1nc(C)c(C(=O)N(C)C)s1	PfM18AAP inh-1 34.2 (no result: Mot1-301 SUMO, ALR inh) | PfM18AAP inh-2 inactive | CTSL1 confirm inactive
CCOc1c(Nc2ccccc2O)c(=O)c1=O	PfM18AAP inh-1 35 | PfM18AAP inh-2 inactive | CTSL1 confirm inactive
CCOC(=O)c1c(NC(C)=O)sc2c1CCC(C=O)=C2Sc1ccccc1	PfM18AAP inh-1 40 (no result: HIF activator) | PfM18AAP inh-2 inactive | CTSL1 confirm inactive
Cc1ccc(-c2nc(N/N=C/c3ccncc3)c3ccccc3n2)cc1	PfM18AAP inh-1 43 (no result: HIF activator) | PfM18AAP inh-2 inactive | CTSL1 confirm inactive
O=C(COc1ccc(-n2cnnn2)cc1)Nc1ccc(F)cc1	none (no result: PfM18AAP inh-1, HIF activator)
COc1ccc(S(=O)(=O)N2CCN(c3ccccc3OC)CC2)cc1OC	none
COc1ccc(CC(=O)NCCc2ccc(OC)c(OC)c2)cc1	none
CCOC(=O)c1cnc2ccc(OCC)cc2c1N1CCN(C)CC1	none (no result: ALR inh)
Cc1nc(NN)c2c3c(sc2n1)COC(C)(C)C3	PfM18AAP inh-1 58 | PfM18AAP inh-2 inactive | CTSL1 confirm inactive
CN(C(=O)COC(=O)C1(C)CC1(Cl)Cl)c1c(N)n(Cc2ccccc2)c(=O)[nH]c1=O (stereo not given)	none (no result: PfM18AAP inh-1, HIF activator)
COC(=O)c1ccccc1CSc1nsc(/C=C/N(C)C)c1C#N	PfM18AAP inh-1 48 (no result: ALR inh) | PfM18AAP inh-2 inactive | CTSL1 confirm inactive
Cc1cnnn1-c1ccc(C(=O)CCl)cc1	none
